# A selection: hits, their analogues and other compounds. The true share with any hit is near 3%.
# A549 viability: kills or reduces viability of A549 cells in Nrf2 counter-screen. AID 504648. Potency, µM (doses to about 46 µM), without a hit: at the top dose activity change, negative = cytotoxicity, usual class: inhibitors. A549 ARE-Fluc cells, CellTiter-Fluor viability, 18-24 h. hit rate 0.16% among 390,000; also: % is scaled to controls: 0 for no effect and ±100 for the full control effect
#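 Cytotoxicity counterscreen: CellTiter-Fluor fluorescence was measured in A549 ARE_Fluc cells after 18-24 h of compound exposure in a concentration series. The subsequent BugLite luminescent read reports ARE-luciferase activity.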
# Nrf2 block: Nrf2 pathway inhibition | A549 ARE-Fluc reporter, luciferase luminescence, 18-24 h | Potency, µM (doses to about 46 µM), for the others: at the highest dose activity change, negative = inhibition, hits mostly inhibitors | hit rate 2.1% among 360,000; also: % is scaled to controls: 0 for no effect and ±100 for the full control effect; nearly all actives have a fitted effect of over 60% in size
#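 In this cell-based qHTS, ARE-driven firefly luciferase in A549 cells reports Nrf2 activity; the luminescent signal after BugLite lysis is the measured value, with a prior CellTiter-Fluor read for cell health.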
# TrxR1 inh: rat TrxR1 inhibition; recombinant rTrxR1, NADPH fluorescence consumption, selenite substrate; hit rate 1% among 390,000; Potency, µM (top dose mostly 114 µM), inactives show at the top dose activity change, negative = inhibition, usual class: inhibitors; O89049; also: % is scaled to controls: 0 for no effect and ±100 for the full control effect; nearly all actives have a fitted effect of over 65% in size
#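 Rat TrxR1 (90 nM in the dispensed reagent) was pre-reduced with 400 uM NADPH for 5 min at room temperature, then incubated with compound for 15 min. After 400 uM selenite was added, NADPH fluorescence (Ex 340/Em 450 nm) was followed for 8 min.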
# TrxR1 substrate: substrates of rat thioredoxin reductase 1; O89049; purified TrxR1 substrate turnover, NADPH consumption readout; Potency, µM (highest dose often 114 µM), inactives show at the highest dose activity change, negative = substrate turnover; hit rate 0.01% among 390,000; AID 588456; also: % is scaled to controls: 0 for no effect and ±100 for the full control effect; nearly all actives have a fitted effect of over 50% in size
#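 Rat TrxR1, dispensed at 90 nM, was prereduced with 400 uM NADPH (final) for 5 min at ~22 deg C, then incubated with compound 15 min before 400 uM selenite. A first-read NADPH fluorescence drop versus no-compound background flagged substrates.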
# Nrf2 activator: Nrf2 pathway activation | AREc32 ARE-luciferase reporter (MCF7-derived line), luminescence, 24 h | AID 624171 | Potency, µM (highest dose often 46.1 µM), inactives show at the highest dose activation, hits mostly activators | hit rate 0.31% among 410,000; also: % of control where 0% means no effect; nearly all actives have a fitted effect of over 65% in size
#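 ARE-driven firefly luciferase activity in AREc32 cells measured after a 24 hr compound exposure at 37 deg C, using Steady-Glo reagent and a 30 min room-temperature hold.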
# GALK inhibitor: blocks human galactokinase activity. P51570. Purified GALK, Kinase-Glo residual ATP luminescence. Potency, µM (doses to about 57.5 µM), for the others: at the highest dose activity change, negative = inhibition, actives largely listed as inhibitors. hit rate 0.007% among 270,000. AID 1868; also: % is scaled to controls: 0 for no effect and ±100 for the full control effect
# Target sequence (P51570 whole entry, looked up): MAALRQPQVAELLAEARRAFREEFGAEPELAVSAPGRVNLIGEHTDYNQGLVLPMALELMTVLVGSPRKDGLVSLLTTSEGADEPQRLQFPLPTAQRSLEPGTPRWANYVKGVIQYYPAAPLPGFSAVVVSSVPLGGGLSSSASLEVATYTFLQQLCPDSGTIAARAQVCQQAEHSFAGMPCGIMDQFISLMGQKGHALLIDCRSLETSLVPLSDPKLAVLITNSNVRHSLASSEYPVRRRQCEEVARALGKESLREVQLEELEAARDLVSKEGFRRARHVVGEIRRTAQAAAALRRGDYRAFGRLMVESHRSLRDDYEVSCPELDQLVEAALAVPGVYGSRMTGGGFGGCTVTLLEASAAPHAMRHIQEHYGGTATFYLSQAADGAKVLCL
#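 Quantitative HTS: GALK 5 nM, ATP 35 uM, galactose 100 uM, 1 h room temperature, then luciferase-based ATP detection.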
# * marks the source's active call; other numbers are inactive results; ? = inconclusive; . = not tested or not shown; [ ] = dose if it differs, or a comment. Calls follow the shape of the dose curve; as a rule, active = well fitted curve in the direction sought with a large enough effect; inconclusive = small, poorly fitted or top-dose-only effect, or another doubt; inactive = no such curve, though single readings can be large; an effect the other way counts as inactive or inconclusive. Potency is read from the fitted curve at half-maximal effect.
SMILES,A549 viability,Nrf2 block,TrxR1 inh,TrxR1 substrate,Nrf2 activator,GALK inhibitor
Oc1cccc(C(Nc2nccs2)c2ccc3cccnc3c2O)c1 (configuration not stated),-23.1%,16.4µM*,?,2.1%[57.1 µM],-0.4%,-2.1%
O=C(c1cc2cc(Cl)ccc2[nH]1)N1CCN(C(=O)c2ccco2)CC1,-2.8%,6.1%,50.1µM*,5.0%,?,-0.4%
CCN(CC)S(=O)(=O)c1cc(NC(=O)C2CCN(c3ncnc4sc(C)c(C)c34)CC2)ccc1Cl,?,11.6µM*,8.7%,-5.1%,2.9%,.
O=C1NC(=O)/C(=C/c2ccco2)N1,1.3%,3.9%,-23.3%,-20.2%,1.0%,.
Nc1[nH]n2c(=O)c3c(nc2c1N=Nc1ccccc1)CCCC3,13µM*,.,18.2%[57.1 µM],8.7%[57.1 µM],0.4%,-2.6%
O=C(Nc1ccc(N2CCOCC2)nc1N1CCOCC1)c1cccc(C(F)(F)F)c1,1.5%,?,10.9%[57.1 µM],7.7%[57.1 µM],-1.4%,2.4%
Cc1ccc(/C=C/C(=O)N2CCN(c3ncccn3)CC2)o1,6.0%,-3.5%,22.4µM*,-11.0%,?,-0.3%
CCc1nnc(SCC(=O)N(CC)c2ccccc2)c2cc3oc(C)cc3n12,-0.5%,-27.8%,3.0%,-3.4%,5.62µM*,.
CCc1ccc2oc(-c3cc(NC(=O)c4cc(OC)c(OC)c(OC)c4)ccc3O)nc2c1,-6.2%,3.9%,-4.0%,-7.8%,3.8%,.
Cc1ccc(Cl)cc1N1CCN(Cc2nnc(-c3ccc4c(c3)OCO4)o2)CC1,-10.8%,20.6µM*,8.8%,-2.4%,-0.4%,.
CCCCC(=O)OC1=C(C(=O)c2ccccc2)N(CC)S(=O)(=O)c2ccccc21,?,?,?,-7.9%,0.3%,.
Cc1ccc(-n2nc3c(=O)n(C(C)C(=O)NCc4ccccc4Cl)nc(C)c3c2C)cc1 (configuration not stated),-16.5%,14.6µM*,21.6%,1.5%,0.4%,-6.6%
COc1ccccc1NC(=O)C(=O)N/N=C/c1cccs1,7.8%,?,-4.2%,-7.7%,11.2µM*,1.4%
CCCCn1cc(S(=O)(=O)c2cc(C)ccc2C)c(=O)c2cc(F)c(N3CCC(C)CC3)cc21,-4.2%,0.8%,9.3%,3.3%,0.0%,.
CCOC(=O)c1ccccc1NC(=O)CSc1nnc(CC)n2c1cc1occc12,-0.7%,7.3%,16.6%,5.0%,3.7%,.
C=C1C(=O)O[C@@]23[C@H]1CC[C@@H](C)[C@@H]2CC[C@@]1(C)O[C@@H]31,?,14.6µM*,-11.0%,3.6%,-2.9%,.
C[N+]1(CC(=O)c2ccc(Oc3ccc(C(=O)C[N+]4(C)CCOCC4)cc3)cc2)CCOCC1,.,.,-23.4%,9.3%,.,.
O=C(O)COc1ccccc1/C=N/NC(=O)c1cc(-c2ccc(Cl)cc2)nc2ccccc12,10.6%,2.3%,-8.6%,-11.2%,10.4%,-0.4%
CC(=O)c1c(C)[nH]c(C(=O)OCc2nnc(-c3ccccc3)o2)c1C,-14.6%,20.6µM*,-3.4%,-2.0%,3.1%,1.6%
COc1ccccc1OCC(=O)Nc1ccncc1,-1.9%,-20.4%,23.7%,4.0%,3.7%,-1.9%
Cn1c(=O)c2c(nc(Sc3ncccn3)n2Cc2ccc(Cl)cc2)n(C)c1=O,4.8%,14.6µM*,4.9%[57.1 µM],-0.1%[57.1 µM],0.7%,2.3%
CC1CCCCN1C(=O)Cn1ncc2c3ccccc3n(Cc3ccccc3F)c2c1=O (configuration not stated),-6.0%,?,25.0%,20.6%,-0.8%,.
Cc1oc(-c2ccc3c(c2)OCCO3)cc1C(=O)NCC(=O)O,2.2%,?,?,2.2%[57.1 µM],-0.9%,-0.9%

# Screening data (PubChem)
